PubChem BioAssay
Unmarked numbers belong to inactive results. The rule behind the calls is not given here.

Biological target: Pantothenate synthetase (Mycobacterium tuberculosis (strain ATCC 25618 / H37Rv)) (UniProt P9WIL5)
Assay: Recombinant Mtb pantothenate synthetase (PanC) inhibitors, coupled enzyme, confirmatory (AID 375);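 note: 0% = full reaction with vehicle and 100% = no enzyme background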
Settings: coupled enzyme assay; at 10 µM, hits give high values

Pantothenate synthetase (Mycobacterium tuberculosis (strain ATCC 25618 / H37Rv)), sequence (P9WIL5 whole entry, looked up): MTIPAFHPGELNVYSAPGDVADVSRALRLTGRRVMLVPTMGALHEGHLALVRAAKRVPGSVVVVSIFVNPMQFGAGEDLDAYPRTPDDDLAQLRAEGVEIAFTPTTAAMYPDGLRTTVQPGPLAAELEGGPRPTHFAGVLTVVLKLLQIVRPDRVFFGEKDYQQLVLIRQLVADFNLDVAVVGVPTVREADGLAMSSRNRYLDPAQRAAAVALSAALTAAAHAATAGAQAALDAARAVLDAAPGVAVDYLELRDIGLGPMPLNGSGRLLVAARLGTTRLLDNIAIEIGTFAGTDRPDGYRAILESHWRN

| Structure (SMILES) | inhibition [%] |
| --- | --- |
| [O-][n+]1c2ccc3nonc3c2nn1-c1ccccc1Cl | 0 |
| Brc1ccc2[nH]ncc2c1 | 10 |
| COc1ccc(CN(CC(=O)NCc2ccco2)C(=O)CCC(=O)Nc2nccs2)cc1 | 0 |
| COCCCN1C(=O)C(=O)/C(=C(/O)c2ccc(OCC(C)C)cc2C)C1c1cccnc1 (stereo not given) | 0 |
| COc1ccc2c(=O)c3c(=O)n(Cc4ccco4)c(-c4cc(OC)c(OC)c(OC)c4)nc3oc2c1 | 5 |
| CC(=O)N1CCC(N(C(=O)Nc2ccc(C)c(C)c2)C2CCCC2)CC1 | 0 |
| CC(=O)Nc1ccc(S(=O)(=O)Nc2nc3ccccc3nc2N2CCCC2)cc1 | 8 |
| CC(=O)c1c(OC(=O)c2ccco2)c2ccccc2n1C | 0 |
| COc1ccc(C(=O)N2CCSC2=S)cc1OC | 0 |
| COc1cc(N2C(=O)CSC23C(=O)Nc2ccccc23)cc(OC)c1OC (stereo not given) | 0 |
| CC(=O)SCCC(=O)Nc1ccccc1 | 0 |
| Cc1ccc(-n2nc(-c3cccs3)cc2C(=O)NCC2CCCO2)c(C)c1 (stereo not given) | 0 |
| COc1ccc(NC(=O)Cn2nnc(-c3ccccc3N)n2)cc1OC | 0 |
| COc1cc(C(=O)OC(C)CN2CCCC2)cc(OC)c1OC (stereo not given) | 4 |
| CCOc1ccc(Nc2nc(Cc3nnc(SCC(N)=O)o3)cs2)cc1 | 0 |
| Cc1ccccc1OCc1nnc(SCC(=O)NCc2ccccc2)n1C | 0 |
| O=C(CSc1ncnc2ccccc12)N1CCN(c2ccccc2)CC1 | 0 |
| O=C1CS/C(=N\C(=O)N2c3ccccc3Sc3ccccc32)N1 | 0 |
| O=C1CC(c2ccc(F)c(Br)c2)C2=C(CCCC2=O)N1 (stereo not given) | 5 |
| C/C(N)=C(/C#N)C(=O)COC(=O)COc1ccc(Cl)cc1 | 5 |
| COC(=O)CNC(=O)c1c(C)cc(=O)oc1C | 3 |
| CC1Cc2ccccc2N1Cc1cc(=O)n2ccsc2n1 (stereo not given) | 0 |
| Cc1cccc(-n2ccnc2SCC(=O)Nc2cc(C)on2)c1 | 1 |
| c1ccc2c(c1)Cn1c-2nc2ccccc21 | 0 |
| CCC(=O)c1ccc(OCC(O)CN2CCN(S(=O)(=O)N3CCCCC3)CC2)cc1 (stereo not given) | 1 |
| Nc1c(N2CCCCC2)c(=O)[nH]c(=O)n1-c1ccccc1 | 0 |
| N#Cc1c(/N=C/c2ccco2)sc2c1CCC2 | 0 |
| COCCN(CCOC)C(=O)CCn1c(=O)oc2ccccc21 | 0 |

| Structure (SMILES) | inhibition [%] |
| --- | --- |
| COC(=O)c1ccc(CSc2ncnc3c2nnn3-c2ccc(OC)cc2)o1 | 0 |
| COc1ccccc1-c1cc(C(=O)Nc2cc(C)nn2-c2ccccc2)no1 | 6 |
| CCCCN(CC)S(=O)(=O)N1CCC(C(=O)NCc2ccc(F)cc2)CC1 | 6 |
| COc1ccc(Cn2nnnc2C(c2ccccc2OC)N2CCC(C(N)=O)CC2)cc1 (stereo not given) | 0 |
| CC(C)CSc1nc2ccccc2n1CC(N)=O | 5 |
| O=C(CN1C(=O)COc2ccccc21)NCCCN1CCN(Cc2ccccc2)CC1 | 0 |
| Cc1ccc2c(c1C)NC(C(=O)O)C1CC=CC21 (stereo not given) | 0 |
| CS(=O)(=O)N1CCCC(C(=O)NCCCN2CCc3ccccc3C2)C1 (stereo not given) | 2 |
| C/C(=N\O)c1ccc2c3c([nH]c2c1)CCCC3 | 2 |
| Nc1nonc1-n1nnc(C(=O)c2ccccc2)c1-c1ccccc1 | 0 |
| CCn1cc(C(=O)NCC2COc3ccccc3O2)c2cc(OC)c(OC)cc2c1=O (stereo not given) | 11 |
| Cc1ccccc1NS(=O)(=O)c1cc(S(C)(=O)=O)ccc1Cl | 0 |
| Cc1nc(NC2=NCN(CCN3CCOCC3)CN2)nc2c(C)cccc12 | 0 |
| COc1cc(C2c3c(n[nH]c3C)C(=O)N2c2ccc(Br)cc2)ccc1O (stereo not given) | 4 |
| O=c1oc2ccccc2n1CCn1c2ccccc2c2nc3ccccc3nc21 | 0 |
| CCOC(=O)c1ccc(COC(=O)c2cc3ccccc3oc2=O)o1 | 0 |
| O=C1CN(C(=O)COC(=O)C23CC4CC(CC(O)(C4)C2)C3)c2ccccc2N1 | 19 |
| C=CCn1c(-c2ccccc2)c[nH]c1=S | 0 |
| CC1(C)S[C@@H]2[C@H](NC(=O)[C@H](C(=O)O)c3ccsc3)C(=O)N2[C@H]1C(=O)O | 5 |
| COC(=O)c1cccc(NC(=O)Cc2coc3cc(OC)ccc23)c1 | 0 |
| Cc1cnc(C(=O)OCC(=O)Nc2ccc(Cl)cc2Cl)cn1 | 8 |
| CC1=CC=CC2=NC(=O)CC(C)(C(=O)N(CC(=O)NC(C)C)C3CCCC3)N12 (stereo not given) | 4 |
| COc1ccc(CCNC(=O)c2cc3sc(Cl)cc3n2C)cc1OC | 0 |
| CC1=C(C#N)C(c2ccoc2)C(C(=O)OCc2ccccc2)=C(N)S1 (stereo not given) | 5 |
| CCOC(=O)c1sc2nc(N3CCCC3)c3c(c2c1N)CC(C)(C)OC3 | 0 |
| COc1ccc(NC(=O)CSc2nnc(-c3ccncc3)n2CC2CCCO2)c(OC)c1 (stereo not given) | 4 |
| CC1CC(C)CN(Cc2nc3c(c(=O)n(C)c(=O)n3C)n2Cc2ccccc2Cl)C1 (stereo not given) | 0 |
